Laboratory results reported in PubChem BioAssay (NCATS).
Records with an inconclusive call do not appear. The source made the active and inactive calls. Unless noted, the rule behind the calls is not given here.

Experiments:
[1] = qHTS profiling of the MIPE4 collection as inhibitors of Plasmodium falciparum (DD2) proliferation (AID 743345); conditions: P. falciparum Dd2 in erythrocytes, SYBR Green DNA, 72 h; at 28.5 µM (top of the series) unless noted
Outline: (§1)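 Parasite DNA was quantified by SYBR Green I fluorescence (ex 485, em 535 nm) after overnight lysis in saponin/Triton buffer at room temperature. Cultures at 0.3% parasitemia and 2.5% hematocrit were first exposed to compound for 72 h at 37 C; signals were normalised to artemisinin (0.29 uM) and vehicle wells.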

[2] = qHTS profiling of the MIPE4 collection as inhibitors of Plasmodium falciparum (DD2) proliferation (Rep 2) (AID 743346); conditions: P. falciparum Dd2 in erythrocytes, SYBR Green DNA, 72 h; at 28.5 µM (top of the series) unless noted
Outline: as §1

[3] = qHTS profiling of the MIPE4 collection as inhibitors of Plasmodium falciparum (HB3) proliferation (AID 743347);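 note: plate controls were DMSO vehicle wells for no effect and artemisinin wells for full effect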; conditions: P. falciparum HB3 in erythrocytes, SYBR Green DNA, 72 h; at 28.5 µM (top of the series) unless noted
Outline: as §1

[4] = High-throughput drug toxicity screening in the BPDCN cell line Gen2.2 (AID 1224824); conditions: Gen2.2 BPDCN cells; at 45.8 µM (top of the series) unless noted;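 note: cells exposed to compounds for 48 h before reading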
Outline: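 Gen2.2 cells (500/well) in phenol red-free RPMI with 10% FBS were exposed to compounds for 48 h at 37 °C, 5% CO2. Viability was read by CellTiter-Glo luminescence and normalized to DMSO (100%) and 9.2 uM bortezomib (0%).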

[5] = High-throughput drug toxicity screening in the BPDCN cell line Cal-1 (AID 1224825); conditions: Cal-1 BPDCN cell viability, qHTS; at 45.8 µM (top of the series) unless noted
Outline: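 CellTiter-Glo luminescence after 48 h compound exposure; percent activity scaled with DMSO as 100% and bortezomib (9.2 uM final) as 0%. Cal-1 cells seeded at 500/well in RPMI, 10% FBS, no phenol red.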

[6] = qHTS assay for measurement of the activity of small molecule inhibitors on Zika virus induced Caspase-3 activity in human astrocytoma cells (AID 1224859; active = well fitted curve in the direction sought with a large enough effect; an effect the other way counts as inactive or inconclusive;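 note: plate controls were ZIKV-infected untreated cells for no effect and uninfected cells for full effect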)
Outline: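 Inhibition of Zika-induced caspase-3/7 activity: SNB-19 cells, 1 h compound pretreatment, ZIKV 2 FFU/cell for 6 h at 37 C, Caspase-Glo luminescence read-out.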

[7] = qHTS profiling of the MIPE4 collection as inhibitors of Plasmodium falciparum (3D7) proliferation (AID 743344);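 note: scaled between DMSO vehicle wells and 0.29 µM artemisinin as full inhibition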; conditions: P. falciparum 3D7 in erythrocytes, SYBR Green DNA fluorescence, 72 h; at 28.5 µM (top of the series) unless noted
Outline: as §1

[8] = qHTS Screen of the MIPE 4.0 Collection Against Ewings Sarcoma (RDES) (AID 1259252; active = well fitted curve in the direction sought with a large enough effect; an effect the other way counts as inactive or inconclusive; note: nearly all actives have a fitted effect of over 35% in size; note: potency is the fitted concentration of half-maximal effect)
Outline: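 Dose series incubated 48 h with cells in RPMI plus 5% FBS, glutamine and penicillin/streptomycin; cell viability then quantified via CellTiter-Glo.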

[9] = qHTS Assay for Identifying Gametocytocidal Compounds (AID 743244; active = well fitted curve in the direction sought with a large enough effect; an effect the other way counts as inactive or inconclusive;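 note: % is set by controls: 0 for no effect and ±100 for the full control effect; actives lower the fluorescent signal which means gametocytes are killed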); conditions: P. falciparum 3D7 stage III-V gametocytes, alamarBlue, 72 h; max response: stronger effect = lower value
Outline: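 Using 20,000 stage III–V 3D7 gametocytes per well, compounds were incubated 72 h under 37 °C/5% CO2. Viability was then assessed by 24 h alamarBlue reduction, measured fluorometrically at 525/598 nm.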

[10] = qHTS profiling for inhibitors of Plasmodium falciparum (3D7) proliferation (AID 743322);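 note: infected erythrocytes exposed to compound for 72 h before lysis; 100% = DMSO vehicle wells and 0% = 0.29 µM artemisinin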; conditions: P. falciparum 3D7 proliferation; at 28.7 µM (top of the series) unless noted
Outline: as §1

[11] = qHTS profiling for inhibitors of Plasmodium falciparum (DD2) proliferation (AID 743323); conditions: lower = more inhibition; at 28.7 µM (top of the series) unless noted
Outline: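 1536-well qHTS; infected RBCs 0.3% parasitemia/2.5% Hct final; cpd 72 h 37 C 5% CO2; lysis buffer + SYBR Green I, o/n RT dark; FI 485/535; norm. to 0.29 uM artemisinin and DMSO, plate-stack corrected.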

[12] = qHTS profiling for inhibitors of Plasmodium falciparum (HB3) proliferation (AID 743324; active = well fitted curve in the direction sought with a large enough effect; an effect the other way counts as inactive or inconclusive;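 note: 100% = DMSO vehicle wells and 0% = artemisinin-treated control wells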); conditions: Plasmodium falciparum HB3 blood-stage proliferation; at 28.7 µM (top of the series) unless noted
Outline: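 SYBR Green fluorescence (485 ex/535 em) of lysed cultures, incubated overnight at room temperature in the dark, quantifies parasite DNA. Infected erythrocytes at 0.3% parasitemia and 2.5% hematocrit were exposed 72 h; values normalized to DMSO and 0.29 uM artemisinin controls.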

[13] = qHTS assay for measurement of the activity of small molecule inhibitors on Zika virus induced Caspase-3 activity in human iPSC derived neural progenitor cells (hNPCs) (AID 1224857; active = well fitted curve in the direction sought with a large enough effect; an effect the other way counts as inactive or inconclusive; note: % of control where 0% means no effect; nearly all actives have a fitted effect of over 65% in size)
Outline: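 After overnight (16–20 h) culture at 350 cells/well, hNPCs get compound, then ZIKV 2 FFU/cell one hour later. Six hours on, Caspase-Glo 3/7 is added and luminescence measured.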

Structure (SMILES)	parasite growth remaining, % of DMSO control (lower = more inhibition) [1]	parasite growth, % of control (lower = inhibition) [2]	growth, % of control [3]	cell viability, % of control (lower = more cytotoxic) [4]	viability (% of control) [5]	Potency [6]	parasite growth, % of DMSO control [7]	Potency [8]	max response [9]	remaining parasite growth % (stronger effect = lower value) [10] [%]	activity, percent of control [11] [%]	remaining proliferation (% of control), lower = more inhibition [12] [%]	Potency [13]
CC(C)c1c(C(=O)Nc2ccccc2)c(-c2ccccc2)c(-c2ccc(F)cc2)n1CC[C@H](O)C[C@@H](O)CC(=O)O	82.2%	17.6%	4.89%	41.5%	93.6%	inactive	–	–	–	–	–	–	–
CN(C(Cc1ccc(OS(=O)(=O)c2cccc3cnccc23)cc1)C(=O)N1CCN(c2ccccc2)CC1)S(=O)(=O)c1cccc2cnccc12 (stereo unspecified)	7.38%	10.8%	8.15%	116%	85.3%	–	6.17%	–	–	–	–	–	–
N#Cc1ccc(Oc2ccc3c(c2)COB3O)cc1	91.9%	38.3%	24.2%	210%	98.9%	inactive	35.7%	inactive	–	–	–	–	–
CC=C1C2C=C(C)CC1(N)c1ccc(=O)[nH]c1C2 (stereo unspecified)	19.1%	–	–	164%	128%	inactive	100%	inactive	–	–	–	–	–
Cc1csc(-c2nnc(Nc3ccc(Oc4ncccc4-c4ccnc(N)n4)cc3)c3ccccc23)c1	81.1%	47.8%	26.8%	24.7%	13.3%	–	–	0.0296 µM (active)	10.6% (inactive)	93.3	85.6	51.2	–
CCCCC[C@H](O)C=C[C@H]1[C@H](O)CC(=O)[C@H]1CCCCCCC(=O)O	133%	71.7%	103%	64.6%	93.2%	inactive	71.4%	inactive	–	–	–	–	–
Cc1nc(C(=O)NCC(=O)O)c(O)c2ccc(Oc3ccccc3)cc12	95.5%	67.9%	69.9%	54.1%	115%	inactive	86.9%	–	–	–	–	–	–
OC[C@H]1O[C@@H](Oc2ccc(O)cc2)[C@H](O)[C@@H](O)[C@H]1O	94.8%	127%	93.4%	146%	83.5%	inactive	82.1%	inactive	–	–	–	–	–
Cc1ccc2c(=O)c3cccc(CC(=O)O)c3oc2c1C	94%	76.8%	101%	78%	50.1%	inactive	95.5%	18.7 µM (active)	–	–	–	–	–
O=C(O)c1nc(=O)[nH]c(=O)[nH]1	106% [at 9.64 µM]	93.6% [at 9.64 µM]	89.9% [at 9.64 µM]	161% [at 23.2 µM]	99.2% [at 23.2 µM]	inactive	88.8% [at 9.64 µM]	inactive	15.4% (inactive)	–	–	–	–
C[C@@H](O)[C@H]1C(=O)N2C(C(=O)OCOC(=O)C(C)(C)C)=C(SC3CN(C4=NCCS4)C3)[C@H](C)[C@H]12	–	107%	104%	58.2%	39.5%	inactive	66%	inactive	–	–	–	–	–
NCC1CCC(C(=O)O)CC1 (stereo unspecified)	–	104%	159%	–	115%	inactive	–	inactive	-0.776% (inactive)	–	–	–	inactive
Cc1ccc(NC(=O)Nc2cc(C(F)(F)F)ccc2F)cc1Nc1ccc2c(c1)NC(=O)C2=Cc1ccc[nH]1	14.1%	21.7%	10.9%	–	2.92%	inactive	8.05%	23.5 µM (active)	–	–	–	–	–
COc1nc(C)cnc1NS(=O)(=O)c1cccnc1-c1ccc(-c2nnco2)cc1	100%	74.5%	100%	–	142%	inactive	–	inactive	18.4% (inactive)	63.7	88	91.9	inactive
CCCCCCCCCCCCCCCC(=O)O[C@H]1[C@@H](O)[C@@H](O)[C@@H]([C@H](NC(=O)[C@@H]2C[C@@H](CCC)CN2C)[C@H](C)Cl)O[C@@H]1SC	11%	20.4%	–	–	94.5%	–	31.4%	inactive	–	–	–	–	–
CC(C)n1c(C=C[C@H](O)C[C@H](O)CC(=O)O)c(-c2ccc(F)cc2)c2ccccc21	–	–	–	–	66.9%	inactive	–	–	-4.13% (inactive)	–	–	–	inactive
NC(N)=Nc1nc(CSCCC(N)=NS(N)(=O)=O)cs1	98.2%	84.9%	92.7%	–	50.4%	inactive	74.6%	11.8 µM (active)	–	–	–	–	–
NC(=O)c1nnn(Cc2cc(Cl)c(C(=O)c3ccc(Cl)cc3)c(Cl)c2)c1N	33.4%	37%	6.97%	–	45.1%	–	23.3%	–	–	–	–	–	inactive
O=C(O)Cc1cccc(OCCCN(Cc2cccc(C(F)(F)F)c2Cl)CC(c2ccccc2)c2ccccc2)c1	42.2%	18.9%	15.4%	–	117%	inactive	20.8%	–	0.38% (inactive)	36.2	34.1	5.3	inactive
CCOC(=O)[C@@H](N)CCC(=O)N[C@@H](CSCc1ccccc1)C(=O)N[C@@H](C(=O)OCC)c1ccccc1	86.5%	163%	101%	–	90.7%	inactive	89.7%	inactive	–	51.1	92	64.9	inactive
CC(C)=CCCC(C)=CCCC(C)=CCCC(C)=CCCC(C)=CCCC(C)=CCCC(C)=CCCC(C)=CCCC(C)=CCO	17.5%	99.4%	100%	–	121%	inactive	95.7%	inactive	–	–	–	–	inactive
CC[C@H](CC#N)OC(=O)N[C@@H](C)c1cccc(NC(=O)Nc2ccc(-c3cnco3)c(OC)c2)c1	–	17.5%	9.12%	–	18.6%	inactive	12.8%	–	–	–	–	–	inactive
